Results from PubChem BioAssay (Tox21).
Results filed as inconclusive are left out. Activity calls are given as the source filed them. Unless noted, calls follow the shape of the dose curve; as a rule, active = well fitted curve in the direction sought with a large enough effect in the repeat runs; inconclusive = weak or mixed curves; inactive = no such curve, though single readings can be large; an effect the other way counts as inactive or inconclusive. Where a SMILES comes first, the peptide text is derived from it. [ ]: non-standard residue; d: D form. pGlu = O=C1CC[C@@H](C(=O)O)N1

Tests used:
[1] = qHTS assay to identify small molecule antagonists of the peroxisome proliferator-activated receptor gamma (PPARg) signaling pathway - cell viability counter screen (AID 743194); also: nearly all actives have a fitted effect of over 55% in size
Procedure, shortened: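 Viability was measured as CellTiter-Glo luminescence in GeneBLAzer PPARg UAS-bla HEK293H cells. These cells had been exposed 17 h at 37 C to compounds together with rosiglitazone at 50 nM final, with the beta-lactamase readout taken in the same wells.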

[2] = qHTS assay for small molecule agonists of the antioxidant response element (ARE) signaling pathway (AID 743202; active = well fitted activation curve with a large enough effect in the signal ratio in the repeat runs, not every such curve was filed as active; the % refers to the signal ratio)
Procedure, shortened: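 After 16 hours of compound treatment at 37 C, HepG2 cells with a stably integrated ARE-driven beta-lactamase reporter were loaded 2 hours at room temperature with LiveBLAzer B/G FRET substrate and fluorescence intensity measured.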

[3] = qHTS assay for small molecule agonists of the antioxidant response element (ARE) signaling pathway - cell viability counter screen (AID 743203; calls by dose curve; also: nearly all actives have a fitted effect of over 55% in size)
Procedure, shortened: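 Viability counter screen: stably transfected ARE-bla HepG2 line, 16 hrs compound exposure at 37C/5% CO2, ATP-based CellTiter-Glo luminescence measured in the reporter wells.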

[4] = qHTS assay for small molecule activators of the heat shock response signaling pathway - cell viability counter screen (AID 743209); also: nearly all actives have a fitted effect of over 50% in size
Procedure, shortened: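 Viability of HSE-bla HeLa cells is measured with CellTiter-Glo in the wells already used for the reporter read. Compound exposure lasts 5 h at 37 C, and luminescence is read after 30 min at room temperature.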

[5] = qHTS assay for small molecule activators of the heat shock response signaling pathway (AID 743210; active = well fitted activation curve with a large enough effect in the signal ratio in the repeat runs, with a control signal flat, not every such curve was filed as active; the % refers to the signal ratio; also: series mostly up to about 63 µM)
Procedure, shortened: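 Compound exposure lasted 5 h at 37 C in HeLa cells carrying a heat-shock-element-driven beta-lactamase reporter. Read-out: fluorescence intensity after 2.5 h room-temperature loading with LiveBLAzer B/G FRET substrate.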

[6] = qHTS assay to identify small molecule agonists of the peroxisome proliferator-activated receptor delta (PPARd) signaling pathway - cell viability counter screen (AID 743211); also: nearly all actives have a fitted effect of over 55% in size
Procedure, shortened: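 Multiplexed format: after the 2 h room-temperature LiveBLAzer B/G FRET step, CellTiter-Glo was added to the same wells. Luminescence after 30 min gave cell viability; compound exposure was 17 h at 37C.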

[7] = target: Peroxisome proliferator-activated receptor delta (Homo sapiens) (UniProt Q03181); assay: qHTS assay to identify small molecule agonists of the peroxisome proliferator-activated receptor delta (PPARd) signaling pathway (AID 743212; calls by dose curve;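 also: HEK293H cells with PPARd UAS beta-lactamase reporter GeneBLAzer system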)
Chain of Peroxisome proliferator-activated receptor delta (Homo sapiens) (Q03181 whole entry, looked up): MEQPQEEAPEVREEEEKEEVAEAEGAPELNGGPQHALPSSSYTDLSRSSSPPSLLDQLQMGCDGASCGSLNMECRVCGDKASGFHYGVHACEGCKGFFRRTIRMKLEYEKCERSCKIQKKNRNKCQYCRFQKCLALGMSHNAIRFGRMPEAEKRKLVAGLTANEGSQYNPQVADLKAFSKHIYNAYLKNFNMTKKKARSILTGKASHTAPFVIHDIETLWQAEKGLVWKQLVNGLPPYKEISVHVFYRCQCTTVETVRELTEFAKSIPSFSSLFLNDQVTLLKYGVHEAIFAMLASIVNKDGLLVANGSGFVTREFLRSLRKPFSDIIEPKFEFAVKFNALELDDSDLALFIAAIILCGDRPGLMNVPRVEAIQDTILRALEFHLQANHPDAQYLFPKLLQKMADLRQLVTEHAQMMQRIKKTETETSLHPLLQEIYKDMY
Procedure, shortened: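 Beta-lactamase reporter readout: a ratiometric FRET signal from the LiveBLAzer substrate after 2 h at room temperature. Compound exposure at 37 °C in PPARδ-bla HEK293H cells driven by an upstream activator sequence.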

[8] = qHTS assay to identify small molecule antagonists of the peroxisome proliferator-activated receptor delta (PPARd) signaling pathway - cell viability counter screen (AID 743213); also: nearly all actives have a fitted effect of over 50% in size
Procedure, shortened: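 PPARd-bla HEK293H cells were treated with compounds plus agonist L165041 (300 nM final) for 17 h at 37 C. Viability was then read in the same wells by CellTiter-Glo luminescence after 30 min at room temperature.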

[9] = target: Peroxisome proliferator-activated receptor delta (Homo sapiens) (UniProt Q03181); assay: qHTS assay to identify small molecule antagonists of the peroxisome proliferator-activated receptor delta (PPARd) signaling pathway (AID 743215; active = well fitted inhibition curve with a large enough effect in the signal ratio in the repeat runs, not every such curve was filed as active; the % refers to the signal ratio;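 also: cells stimulated with agonist L165041 at 300 nM final during compound exposure; series mostly up to about 62 µM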)
Procedure, shortened: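 Plated HEK293H PPARd-bla cells rested 5 h at 37 C and 5% CO2. Compound, then agonist L165041 at 300 nM final, was added; 17 h at 37 C followed. Substrate loading, 2 h room temperature, fluorescence measured.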

[10] = qHTS assay to identify small molecule agonists of the farnesoid-X-receptor (FXR) signaling pathway - cell viability counter screen (AID 743218); also: nearly all actives have a fitted effect of over 45% in size
Procedure, shortened: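 Viability of FXR-bla HEK 293T cells is measured by ATP-based CellTiter-Glo luminescence following 16 h compound treatment at 37 C and a prior 2 h room-temperature beta-lactamase substrate step.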

[11] = target: Bile acid receptor (Homo sapiens) (UniProt Q96RI1); assay: qHTS assay to identify small molecule agonists of the farnesoid-X-receptor (FXR) signaling pathway (AID 743220; active = well fitted activation curve with a large enough effect in the signal ratio in the repeat runs, not every such curve was filed as active; the % refers to the signal ratio)
Chain of Bile acid receptor (Homo sapiens) (Q96RI1 whole entry, looked up): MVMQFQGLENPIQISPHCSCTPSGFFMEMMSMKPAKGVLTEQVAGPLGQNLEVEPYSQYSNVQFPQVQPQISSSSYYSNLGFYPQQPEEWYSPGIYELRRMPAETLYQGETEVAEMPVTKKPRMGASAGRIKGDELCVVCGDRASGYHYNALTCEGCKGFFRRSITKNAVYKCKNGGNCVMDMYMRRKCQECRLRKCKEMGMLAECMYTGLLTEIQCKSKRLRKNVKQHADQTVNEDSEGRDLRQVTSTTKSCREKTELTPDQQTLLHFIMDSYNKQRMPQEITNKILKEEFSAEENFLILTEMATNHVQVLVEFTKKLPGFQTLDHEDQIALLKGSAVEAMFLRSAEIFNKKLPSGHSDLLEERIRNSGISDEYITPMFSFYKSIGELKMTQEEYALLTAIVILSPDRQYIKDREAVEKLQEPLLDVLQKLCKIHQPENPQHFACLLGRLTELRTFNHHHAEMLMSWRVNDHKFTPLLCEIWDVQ
Procedure, shortened: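 FXR-UAS-bla HEK 293T cells carrying a UAS-driven beta-lactamase reporter were plated for 5 h at 37C/5% CO2, then exposed to DMSO-dissolved Tox21 10K compounds for 16 h at 37C. A LiveBLAzer B/G FRET substrate was loaded for 2 h at room temperature before fluorescence reading.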

[12] = qHTS assay to identify small molecule antagonists of the farnesoid-X-receptor (FXR) signaling pathway - cell viability counter screen (AID 743221; active = well fitted cell-killing curve with a large enough effect in the repeat runs, not every such curve was filed as active; also: nearly all actives have a fitted effect of over 50% in size)
Procedure, shortened: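 CellTiter-Glo, 30 min RT, luminescence; same wells as the LiveBLAzer FRET read. Cells: FXR-UAS-bla HEK 293T. Treatment: compound with chenodeoxycholic acid 50 uM final, 16 h at 37 C.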

[13] = target: Vitamin D3 receptor (Homo sapiens) (UniProt P11473); assay: qHTS assay to identify small molecule agonists of the vitamin D receptor (VDR) signaling pathway (AID 743222; calls by dose curve)
Chain of Vitamin D3 receptor (Homo sapiens) (P11473 whole entry, looked up): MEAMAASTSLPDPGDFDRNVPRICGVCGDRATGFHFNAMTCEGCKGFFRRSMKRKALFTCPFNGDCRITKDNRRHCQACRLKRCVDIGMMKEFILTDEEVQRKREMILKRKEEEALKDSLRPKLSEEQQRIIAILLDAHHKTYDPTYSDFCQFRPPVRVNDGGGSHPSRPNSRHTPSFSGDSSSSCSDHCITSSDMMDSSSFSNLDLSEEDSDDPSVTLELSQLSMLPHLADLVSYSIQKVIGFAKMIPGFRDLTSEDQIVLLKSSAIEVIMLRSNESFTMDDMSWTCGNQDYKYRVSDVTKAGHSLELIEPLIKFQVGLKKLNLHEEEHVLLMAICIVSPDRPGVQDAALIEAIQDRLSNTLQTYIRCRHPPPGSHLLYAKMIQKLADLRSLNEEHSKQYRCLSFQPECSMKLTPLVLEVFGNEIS
Procedure, shortened: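 Fluorescence from cleaved LiveBLAzer B/G FRET substrate served as readout. VDR-bla cells had been treated 16 h at 37C with test compounds in DMSO, following a 4 h settling period, and substrate was loaded for 2 h at RT.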

[14] = target: Vitamin D3 receptor (Homo sapiens) (UniProt P11473); assay: qHTS assay to identify small molecule antagonists of the vitamin D receptor (VDR) signaling pathway (AID 743223; active = well fitted inhibition curve with a large enough effect in the signal ratio in the repeat runs, not every such curve was filed as active; the % refers to the signal ratio)
Procedure, shortened: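 After VDR-bla cells are plated and left 4 h at 37C, DMSO-dissolved compounds and 3 nM (final) calcitriol agonist are added. Incubation continues 16 h at 37C; FRET beta-lactamase substrate then develops 2 h at room temperature.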

[15] = qHTS assay to identify small molecule that activate the aryl hydrocarbon receptor (AhR) signaling pathway - cell viability counter screen (AID 743086);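 also: HepG2 liver cells carrying the AhR DRE luciferase reporter; series mostly up to about 70 µM; nearly all actives have a fitted effect of over 45% in size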
Procedure, shortened: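 Cytotoxicity counter screen: CellTiter-Fluor signal (30 min, 37 C) in 4000 HepG2 cells/well carrying the DRE-luciferase reporter, following 24 h compound exposure at 37 C.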

[16] = target: Bile acid receptor (Homo sapiens) (UniProt Q96RI1); assay: qHTS assay to identify small molecule antagonists of the farnesoid-X-receptor (FXR) signaling pathway (AID 743217; active = well fitted inhibition curve with a large enough effect in the signal ratio in the repeat runs, not every such curve was filed as active; the % refers to the signal ratio)
Procedure, shortened: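 Screen of the Tox21 10K library in quantitative HTS format using FXR-UAS-bla HEK 293T reporter cells. Agonist chenodeoxycholic acid, 50 uM final, added with compounds; 16 h incubation at 37 °C; beta-lactamase FRET fluorescence measured.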

[17] = target: Aryl hydrocarbon receptor (Homo sapiens) (UniProt P35869); assay: qHTS assay to identify small molecule that activate the aryl hydrocarbon receptor (AhR) signaling pathway (AID 743085);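 also: HG2L7.5c1 human HepG2 liver cells with stably integrated DRE-driven firefly reporter; series mostly up to about 70 µM; nearly all actives have a fitted effect of over 15% in size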
Chain of Aryl hydrocarbon receptor (Homo sapiens) (P35869 whole entry, looked up): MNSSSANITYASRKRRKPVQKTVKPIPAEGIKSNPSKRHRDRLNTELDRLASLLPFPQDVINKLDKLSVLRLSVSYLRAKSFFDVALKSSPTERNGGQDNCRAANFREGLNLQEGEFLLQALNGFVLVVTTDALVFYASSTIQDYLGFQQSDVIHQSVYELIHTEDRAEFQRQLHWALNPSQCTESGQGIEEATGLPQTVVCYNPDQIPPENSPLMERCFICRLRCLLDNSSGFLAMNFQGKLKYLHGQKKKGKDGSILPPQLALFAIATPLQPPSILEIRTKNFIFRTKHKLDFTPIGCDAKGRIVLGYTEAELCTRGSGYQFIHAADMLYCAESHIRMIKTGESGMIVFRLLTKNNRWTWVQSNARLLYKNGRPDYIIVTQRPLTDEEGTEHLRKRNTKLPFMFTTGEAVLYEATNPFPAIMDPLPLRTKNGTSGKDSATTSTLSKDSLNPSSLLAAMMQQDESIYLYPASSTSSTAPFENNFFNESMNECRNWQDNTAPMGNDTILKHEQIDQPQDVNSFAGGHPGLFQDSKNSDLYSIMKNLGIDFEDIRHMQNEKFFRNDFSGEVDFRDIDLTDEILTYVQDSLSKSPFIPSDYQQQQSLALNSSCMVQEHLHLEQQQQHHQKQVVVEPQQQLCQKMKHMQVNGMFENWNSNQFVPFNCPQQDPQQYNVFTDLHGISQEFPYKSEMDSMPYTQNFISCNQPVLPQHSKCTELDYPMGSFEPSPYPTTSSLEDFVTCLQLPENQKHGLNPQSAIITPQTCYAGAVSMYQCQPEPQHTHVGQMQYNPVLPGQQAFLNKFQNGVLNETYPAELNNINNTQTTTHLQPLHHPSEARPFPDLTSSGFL
Procedure, shortened: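 Reporter assay in engineered HepG2 line HG2L7.5c1, whose plasmid carries twenty dioxin responsive elements upstream of firefly luciferase. Treatment lasted 24 h at 37C; ONE-Glo luminescence gauged induction.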

[18] = target: Peroxisome proliferator-activated receptor gamma (Homo sapiens) (UniProt P37231); assay: qHTS assay to identify small molecule agonists of the peroxisome proliferator-activated receptor gamma (PPARg) signaling pathway (AID 743094; active = well fitted activation curve with a large enough effect in the signal ratio in the repeat runs, not every such curve was filed as active; the % refers to the signal ratio)
Chain of Peroxisome proliferator-activated receptor gamma (Homo sapiens) (P37231 whole entry, looked up): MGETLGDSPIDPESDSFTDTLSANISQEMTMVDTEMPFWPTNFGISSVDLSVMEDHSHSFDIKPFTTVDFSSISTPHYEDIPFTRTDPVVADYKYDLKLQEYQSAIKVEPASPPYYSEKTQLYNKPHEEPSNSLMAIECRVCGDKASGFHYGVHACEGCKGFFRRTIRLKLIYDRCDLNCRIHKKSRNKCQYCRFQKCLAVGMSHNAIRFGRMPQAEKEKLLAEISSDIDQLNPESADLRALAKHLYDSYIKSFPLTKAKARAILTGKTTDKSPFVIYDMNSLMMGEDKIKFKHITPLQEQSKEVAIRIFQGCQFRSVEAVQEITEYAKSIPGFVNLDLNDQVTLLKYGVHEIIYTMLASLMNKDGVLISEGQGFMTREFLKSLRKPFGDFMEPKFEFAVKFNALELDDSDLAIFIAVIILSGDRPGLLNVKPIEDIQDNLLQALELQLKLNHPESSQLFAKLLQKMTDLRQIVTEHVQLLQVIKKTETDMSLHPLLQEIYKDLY
Procedure, shortened: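 Reporter activation was scored by fluorescence of cleaved LiveBLAzer B/G substrate (1 h, room temperature) in PPARg-bla HEK293H cells previously treated 17 h at 37C with DMSO-dissolved compounds.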

[19] = target: Peroxisome proliferator-activated receptor gamma (Homo sapiens) (UniProt P37231); assay: qHTS assay to identify small molecule antagonists of the peroxisome proliferator-activated receptor gamma (PPARg) signaling pathway (AID 743191; calls by dose curve; also: series mostly up to about 63 µM; nearly all actives have a fitted effect of over 30% in size)
Procedure, shortened: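 Beta-lactamase reporter under UAS control in HEK293H PPARg-bla cells; compound treatment 17 h at 37C. Read-out: fluorescence intensity after 1 h room-temperature incubation with LiveBLAzer B/G FRET substrate.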

[20] = qHTS assay to identify aromatase inhibitors - cell viability counter screen (AID 743084);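 also: cells stimulated with testosterone during compound exposure; nearly all actives have a fitted effect of over 55% in size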

Measured: Potency

C=C(C)C(=O)OCC1CCCO1 (centres undefined)
not listed: [15] | [16] | [17] | [18] | [19] | [20]
inactive: all other assays above

CCN(C=O)CC
not listed: [2] | [7] | [9] | [13] | [17] | [18] | [19] | [20]
inactive: all other assays above

Cc1onc(-c2c(Cl)cccc2Cl)c1C(=O)Cl
inactive: [1] | [2] | [3] | [5] | [6] | [7] | [8] | [9] | [10] | [12] | [13]

NCCCC(N)(C(=O)O)C(F)F (centres undefined)
inactive: [15] | [1] | [2] | [3] | [6] | [10] | [12] | [13] | [14]

O=C1NC(=O)C2CC=CCC12 (centres undefined)
inactive: [15] | [2] | [3] | [4] | [5] | [6] | [10] | [11] | [12] | [13] | [14]

Cc1ncc([C@@H](CCCCCCc2ccc3c(n2)NCCC3)CC(=O)O)cn1
not listed: [1] | [2] | [9] | [14] | [15] | [16] | [19] | [20]
inactive: all other assays above

COCCOC[C@H](CC1(C(=O)NC2CCC(C(=O)O)CC2)CCCC1)C(=O)Oc1ccc2c(c1)CCC2 (some centres undefined)
not listed: [2] | [11] | [14] | [16] | [18] | [20]
inactive: all other assays above

O=[N+]([O-])c1cncn1CCN1CCOCC1
not listed: [7] | [9] | [11] | [15] | [16] | [17] | [18] | [20]
inactive: all other assays above

CC(C(=O)O)c1cccc(Oc2ccccc2)c1 (centres undefined)
inactive: [17] | [15] | [1] | [3] | [4] | [6] | [8] | [10] | [12] | [13] | [14]

Clc1cc(Cl)c(Cl)nc1Cl
not listed: [1] | [7] | [16] | [17] | [20]
inactive: all other assays above

CNCC(O)c1ccc(O)c(O)c1 (centres undefined)
inactive: [19] | [1] | [2] | [5] | [6] | [10] | [12] | [13] | [14]

C=C(C)C(=O)OCC(O)CO (centres undefined)
not listed: [15] | [17] | [18] | [20]
inactive: all other assays above

NC(=O)NC1N=C([O][Al])NC1=O (centres undefined)
inactive: [19] | [3] | [6] | [8] | [10] | [11] | [12]

Cc1coc2ccccc2c1=O
inactive: [19] | [1] | [2] | [4] | [5] | [6] | [7] | [10] | [11] | [13]

CC1=NN(c2cc(S(=O)(=O)O)ccc2Cl)C(=O)C1N=Nc1ccccc1 (centres undefined)
not listed: [1] | [3] | [5] | [15] | [16] | [17] | [20]
inactive: all other assays above

O=C(O)CCCC[P+](c1ccccc1)(c1ccccc1)c1ccccc1
inactive: [19] | [2] | [3] | [4] | [5] | [6] | [7] | [10] | [13]

CC1=NN(c2cccc(S(=O)(=O)O)c2)C(=O)C1
inactive: [20] | [19] | [1] | [4] | [5] | [6] | [7] | [8] | [12] | [13] | [14]

COc1cccc(OC)c1C(=O)N[C@@H]1C(=O)N2[C@@H]1SC(C)(C)[C@@H]2C(=O)O
inactive: [17] | [18] | [3] | [4] | [6] | [10] | [12] | [13] | [14]

Nc1c2c(nc3c1CCC3)CCCC2
inactive: [20] | [19] | [1] | [2] | [4] | [6] | [10] | [11] | [12] | [13] | [14]

CCCC(=O)O[C@]1(C(=O)CC)CC[C@H]2[C@@H]3CCC4=CC(=O)CC[C@]4(C)[C@H]3[C@@H](O)C[C@@]21C
inactive: [3] | [4] | [5] | [9] | [10] | [12]

CCOC(=O)C(=O)CCCCCCl
not listed: [15] | [16] | [17] | [18] | [20]
inactive: all other assays above

COCCOCC(OC)OC
not listed: [4] | [9] | [15] | [17] | [18] | [20]
inactive: all other assays above

Cc1nc(C2CCCCC2)c(-c2ccc(S(N)(=O)=O)c(F)c2)o1
inactive: [1] | [4] | [5] | [6] | [10] | [11] | [12] | [13] | [14]

[O-][n+]1cccc(CO)c1
not listed: [1] | [4] | [11] | [16] | [18] | [20]
inactive: all other assays above

CCO[Si](OCC)(OCC)c1ccccc1
inactive: [15] | [2] | [5] | [6] | [8] | [10] | [11] | [12] | [13] | [14]

O=S(=O)(O)c1cccc2ccccc12
not listed: [2] | [10] | [11] | [13] | [14] | [16] | [17] | [20]
inactive: all other assays above

CCNC(=O)[C@@H]1CCCN1C(=O)[C@H](CCCN=C(N)N)NC(=O)[C@H](CC(C)C)NC(=O)CNC(=O)[C@H](Cc1ccc(O)cc1)NC(=O)[C@H](CO)NC(=O)[C@H](Cc1c[nH]c2ccccc12)NC(=O)[C@H](Cc1cnc[nH]1)NC(=O)[C@@H]1CCC(=O)N1 ([pGlu]HWSYGLRP-NHEt)
not listed: [4] | [11] | [15] | [16] | [17] | [18] | [20]
inactive: all other assays above
